# Bioassay records as filed in PubChem BioAssay.
# SNCA expr inhib: Primary qHTS assay for inhibitors of alpha-synuclein gene (SNCA) expression | HEK-293 SNCA-luciferase knock-in, luminescence, 24 h | Potency, µM (titrated, usually from 57.2 µM), for inactives: at the highest dose activity change, negative = inhibition, usual class: inhibitors | 140,000 compounds, 0.17% hits | AID 1671194, 2021;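 further: potency means the concentration at half of the fitted maximal effect; plate controls were DMSO cells for no effect and cell-free wells for full effect; nearly all actives have a fitted effect of over 45% in size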
# HEK293 viab: GF-AFC viability counterscreen for inhibitors of alpha-synuclein gene (SNCA) expression; HEK-293-SNCA-luc viability, GF-AFC fluorescence, 24 h; Potency, µM (doses to about 57.1 µM), for inactives: at the highest dose activity change, negative = cytotoxicity, usual class: cytotoxic; AID 1671193, 2021; 150,000 compounds, 0.12% hits;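 further: potency means the concentration at half of the fitted maximal effect; 0% = DMSO-treated cells and -100% = medium-only wells without cells; nearly all actives have a fitted effect of over 30% in size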
#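 HEK-293-SNCA-luc cells (1500/well) plated 24 h, then exposed 24 h to a dilution series; GF-AFC added 30 min at 37C, fluorescence 405/540 nm; normalised to medium-only and DMSO wells, Hill fit.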
# Luciferase inh: Firefly luciferase inhibition profiling of diverse chemical library using quantitative high-throughput screening. Luciferin 4-monooxygenase (Photinus pyralis), P08659. 76,000 compounds, 2.5% hits. purified P. pyralis luciferase, luminescence, biochemical. Potency, µM (series often up to 115 µM), hits mostly inhibitors; further: potency means the concentration at half of the fitted maximal effect; nearly all actives have a fitted effect of over 65% in size
# Target sequence (P08659 whole entry, looked up): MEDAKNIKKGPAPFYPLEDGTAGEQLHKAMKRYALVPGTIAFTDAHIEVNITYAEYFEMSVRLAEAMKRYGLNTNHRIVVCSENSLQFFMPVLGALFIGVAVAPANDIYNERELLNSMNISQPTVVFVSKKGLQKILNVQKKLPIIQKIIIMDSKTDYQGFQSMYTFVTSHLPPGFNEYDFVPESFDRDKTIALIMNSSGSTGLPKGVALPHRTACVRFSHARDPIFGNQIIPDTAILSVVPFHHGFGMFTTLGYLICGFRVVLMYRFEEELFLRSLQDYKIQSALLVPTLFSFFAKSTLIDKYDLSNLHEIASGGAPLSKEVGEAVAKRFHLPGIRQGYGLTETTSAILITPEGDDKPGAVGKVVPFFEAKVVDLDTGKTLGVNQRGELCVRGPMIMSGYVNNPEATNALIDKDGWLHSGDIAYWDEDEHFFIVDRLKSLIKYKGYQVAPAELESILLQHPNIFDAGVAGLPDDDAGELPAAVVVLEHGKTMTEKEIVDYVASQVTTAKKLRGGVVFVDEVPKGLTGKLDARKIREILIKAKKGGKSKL
#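 Luminescence read by CCD imager after adding enzyme (10nM final) to wells holding compound, titrated in qHTS. Substrates 10uM each D-luciferin and ATP; buffer 50mM Tris acetate pH 7.5, 10mM Mg acetate, Tween-20, BSA.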
# HEK293 tox: Cytotoxic Profiling in HEK 293 Cell Line of Diverse Libraries Using Quantitative High-Throughput Screening. HEK 293 viability, ATP luminescence (CellTiter-Glo), 48-72 h. Potency, µM (titrated, usually from 115 µM), inactives show top-dose activity change, negative = cytotoxicity, hits mostly inhibitors. 94,000 compounds, 6.6% hits; further: potency means the concentration at half of the fitted maximal effect; nearly all actives have a fitted effect of over 60% in size
#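 HEK 293 cells at 250 cells/well were exposed to compounds by pintool transfer for 48 or 72 hr at 37 degree Celsius, 5% CO2. Viability was read as ATP-coupled luminescence with CellTiter-Glo after 10 min at room temperature.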
# 3T3 cytotox: Cytotoxic Profiling in NIH 3T3 Cell Line of Diverse Libraries Using Quantitative High-Throughput Screening; NIH 3T3 viability, CellTiter-Glo ATP luminescence, 48-72 h; Potency, µM (highest dose often 96.7 µM), without a hit: at the highest dose activity change, negative = cytotoxicity, usual class: inhibitors; 94,000 compounds, 4.3% hits; AID 1345082, 2018; further: potency means the concentration at half of the fitted maximal effect; nearly all actives have a fitted effect of over 55% in size
#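 Mouse fibroblast NIH 3T3 cells, 400 per well, received compound via pintool and were incubated for 48 or 72 hr prior to CellTiter-Glo ATP luminescence measurement.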
# IP6K1 inh: Primary qHTS assay for small molecule inhibitors of Inositol hexaphosphate kinase 1 (IP6K1); 140,000 compounds, 0.81% hits; IP6K1 kinase, ADP-Glo luminescence, 2 h; active compounds read low; activity change, % (series mostly up to about 58 µM); Inositol hexakisphosphate kinase 1 (Homo sapiens), Q92551; AID 1645851, 2021; in the data active means activity change below about -25%
#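 ADP-Glo luminescence measures ADP made by human IP6K1 during a 2 h RT reaction with ATP/IP6 (mix at 1.3 mM/130 uM); top library doses 57.5 and 19.1 uM final.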
# The depositor's hits bear a star; i = inactive; ? = inconclusive; . = no result shown; [ ] = dose if it differs, or a comment. An excerpt weighted towards active compounds, which were near 7.3% of everything screened. Unless noted, the call rests on the fitted dose curve; in most records, active means well fitted curve in the direction sought with a large enough effect; inconclusive means small, poorly fitted or top-dose-only effect, or another doubt; inactive means no such curve, though single readings can be large; an effect the other way counts as inactive or inconclusive. Unless noted, on the % scale 0 is the no-effect control and ±100 the full control effect.
SMILES,SNCA expr inhib,HEK293 viab,Luciferase inh,HEK293 tox,3T3 cytotox,IP6K1 inh
Oc1ccc(-c2nc(C3CC3)nc3c2CN(Cc2ccccc2C(F)(F)F)CC3)cc1,15%,8%,i,?,?,11
COCc1nc(N2CC3C[C@@H]4CC2C[C@H](C3)C4)c2cnn(C)c2n1,5%,1%,i,?,?,-3
Cc1nn(-c2ccc(F)cc2)c(Oc2ccc(F)cc2F)c1CCC(=O)N(C)C(C)C,-14%,-9%,i,40µM*,?,-3
Cc1cccc(NC(=O)Nc2ccc(C)n(CC(=O)O)c2=O)c1,-7%,15%,16µM*,12%,i,6
O=C(Cc1ccc(N(Cc2cccc(F)c2)C(=O)c2ccco2)cc1)NCc1ccccc1,-1%,-5%,i,?,?,1
CC(=O)NCCNC(=O)c1cccc(-c2ccc(C(F)(F)F)cc2)c1,31%,-2%,.,-17%,-35%,-1
C[C@H](C(=O)N1CCCC1)[C@@H]1CC[C@@]2(C)Cc3sc(-c4ccsc4)nc3[C@@H](C)[C@@H]2[C@H]1O,5.6µM*,5%,11µM*,?,-26%,0
O=C1NC2(CCN(C(=O)Cc3ccccc3)C2)OCc2ccccc21 (configuration not stated),7%[87.6 µM],-7%[87.6 µM],i,100µM*,-29%[138 µM],22
Cc1noc(-c2ccc(OC(F)(F)F)cc2)c1C(=O)NCCCc1ccccc1,7%,10%,i,71µM*,?,0
O=C(NC1CCOCC1)c1cc(-c2ccccc2F)cc2c1OCCN2Cc1cccnc1,-7%,-12%,i,?,-26%,-12
CS(=O)(=O)c1ccc(O[C@H]2COCCN(C3CCC3)C2)cc1,6%[87.6 µM],3%[87.6 µM],i,-23%[172 µM],-20%[174 µM],-12
COc1ccc2nc([C@H]3CCN(Cc4cccc(OC(F)(F)F)c4)C3)[nH]c2c1,52%[87.6 µM],-9%[87.6 µM],?,100µM*,89µM*,3
CC(C)NC(=O)NC1CCN(c2ccc3nnc(C4CC4)n3n2)C1 (configuration not stated),.,.,.,i,i,13
COc1ccccc1N1CCN(C(=O)C(C)[C@@H]2CCc3c(C)cc(OCCN4CCOCC4)c(C)c3C2)CC1 (some centres not stated),?,-28%,i,22µM*,?,0
CCCC(=O)N1CCC(Oc2cnc3c(ccn3-c3cncnc3)c2)CC1,1%[87.6 µM],1%[87.6 µM],i,?,10µM*,-1
O=C1COc2ccc(OCc3ccccc3)nc2CN1CCOc1ccccc1,-21%[87.6 µM],-6%[87.6 µM],i,89µM*,?,-12
O=C(NC1CCCC1)c1ccc(OC2CCN(CCCC(F)(F)F)CC2)c(Cl)c1,8%,-13%,i,32µM*,?,0
Cc1noc(C)c1-c1cc2cc(C(C)C)oc2c(NCCN(C)C)n1,54%[87.6 µM],-2%[87.6 µM],i,71µM*,45µM*,-11
CCCc1nc(-c2nc(C3CCOC3)no2)cs1 (configuration not stated),74%,2%,28µM*,0%,1%,-10
O=C(NCCc1ccccc1)[C@@H]1C[C@H](c2ccc(F)cc2)N([S+](=O)([O-])C2CC2)C1,-13%[87.6 µM],-10%[87.6 µM],i,-14%[172 µM],?,10
O=C(NCCc1ccccc1)C1CCCN1Cc1ccc(-c2cncnc2)cc1 (configuration not stated),?,-12%,.,?,?,2
COc1cccc(C(=O)N2CCC(N3C(=O)c4c(c(C)nn4-c4ccccc4)C3C(C)C)CC2)c1 (configuration not stated),.,.,.,45µM*,35µM*,15
COCCNC(=O)c1cnc2c(c1)N(C(=O)Cc1ccc(C(C)C)cc1)CCC2,-14%[87.6 µM],1%[87.6 µM],i,?,-14%[138 µM],3
Cc1ccccc1C(=O)NC[C@@H]1CC[C@H]2C[C@@H]1C2(C)C,2%[87.6 µM],-5%[87.6 µM],i,?,?,4
COc1ccc(NC(=O)N2Cc3[nH]cnc3C[C@H]2c2nc(-c3ccc(F)c(Cl)c3)no2)cc1,11%,?,?,?,32µM*,14
SMILES,SNCA expr inhib,HEK293 viab,Luciferase inh,HEK293 tox,3T3 cytotox,IP6K1 inh
COc1ccccc1C(=O)Nc1ccc2oc(-c3cccc4c(Br)cccc34)nc2c1,46%,4%,.,.,.,-1
O=C1Nc2ccc(-c3ccc(Cl)cc3)cc2C(=O)N2CCN(C(=O)c3cccnc3)C[C@H]12,-15%,-2%,i,45µM*,?,3
O=C(NC1CCN(c2cc(-c3ccccc3)[nH]n2)CC1)c1cccc(Cl)c1,4%,-6%,i,28µM*,?,10
COc1cccc(CNC(=O)C2CCc3nnc(CN[S+](=O)([O-])c4ccccc4Cl)n32)c1 (configuration not stated),9%,-11%,.,-4%,-29%,-2
CCCNC(=O)NC[C@@H]1C=C(C)[C@H](Cc2nc3ccccc3[nH]2)C[C@H]1C(C)C,?,?,i,100µM*,35µM*,18
O=C(Nc1cnc(-c2cccc(Cl)c2)nc1)c1ccc(F)cc1Cl,138%,1%,11µM*,?,?,-5
Cc1ccc2nc(CO[C@H]3CN(C(=O)C4CC4)C[C@H]3F)[nH]c2c1,108%[87.6 µM],2%[87.6 µM],28µM*,-8%[172 µM],-16%[138 µM],-9
N[C@@H](Cc1cc(I)c(Oc2ccc(O)c(I)c2)c(I)c1)C(=O)O,.,-27%,.,.,.,-34*
CN1CCC(NC(=O)C2(C)CCCc3cnc(NCc4ccccc4)nc32)CC1 (configuration not stated),-6%[87.6 µM],8%[87.6 µM],i,?,-28%[138 µM],-8
COc1cc(OC)cc(C(=O)N2CCC(c3n[nH]c(=O)n3-c3ccc(C)cc3)CC2)c1,-6%,-1%,i,2%,25µM*,1
CCOc1ccccc1CN1CCn2c(nnc2[C@@H]2C[C@@H](O)CN2Cc2cccnc2)C1,?,1%[12.5 µM],i,-17%,-26%,-8
